According to PubChem BioAssay (Tox21):
Several values for one entry are separate records, joined by “and”; a condition that tells them apart may be missing. Identical values can stand only once. A number with no mark means an inactive call. Records with an inconclusive call do not appear. A call without a number means that no potency is given here. Activity calls are given as the source filed them. The call rests on the fitted dose curve; in most records, active means well fitted curve in the direction sought with a large enough effect in the repeat runs; inconclusive means weak or mixed curves; inactive means no such curve, though single readings can be large; an effect the other way counts as inactive or inconclusive.

Tests used:
[1] = qHTS RealTime-Glo MT Cell Viability Assay in HepG2 cells - 40 hour (AID 1224870); further: nearly all actives have a fitted effect of over 50% in size
Outline: (§1)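 HepG2 cells mixed with RealTime-Glo MT reagents (NanoLuc plus cell-permeant prosubstrate) were seeded at 600 cells/well, incubated 5 h at 37 C/5% CO2, then pinned with compounds in DMSO; nonlytic luminescence tracked viability during 40 h treatment.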

[2] = A CellTox Green Cytotoxicity Assay to monitor cytotoxicity in HEK293 cells - 40 hour (AID 1224871); further: nearly all actives have a fitted effect of over 45% in size
Outline: (§2)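 Read-out: fluorescence of a cell-impermeant cyanine dye staining DNA of dead cells, proportional to cytotoxicity. HEK293, 600 cells/well with reagent, compound (23 nL DMSO) added after 5 h; reads at 0, 8, 16, 24, 32, 40 h.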

[3] = qHTS RealTime-Glo MT Cell Viability Assay in HEK293 cells - 16 hour (AID 1224872); further: top concentration of the series differs between compounds; nearly all actives have a fitted effect of over 50% in size
Outline: (§3)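 Cells + reagent dispensed (600 cells/well, HEK293) → 5 h at 37 C/5% CO2 → 23 nL compound in DMSO pinned → 40 h at 37 C → luminescence read at 0, 8, 16, 24, 32, 40 h.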

[4] = qHTS RealTime-Glo MT Cell Viability Assay in HepG2 cells - 8 hour (AID 1224873); further: nearly all actives have a fitted effect of over 55% in size
Outline: as §1

[5] = qHTS RealTime-Glo MT Cell Viability Assay in HEK293 cells - 40 hour (AID 1224874); settings: RealTime-Glo luminescence; max response: active compounds read low; further: nearly all actives have a fitted effect of over 50% in size
Outline: (§4)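 Luminescence readout at each listed time point; HEK293, 600 cells/well, RealTime-Glo MT reagent added with cells; compounds pinned (23 nL in DMSO) after 5 h at 37 C; continuous culture at 37 C.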

[6] = A CellTox Green Cytotoxicity Assay to monitor cytotoxicity in HEK293 cells - 24 hour (AID 1224875); further: series mostly up to about 77 µM; nearly all actives have a fitted effect of over 45% in size
Outline: as §2

[7] = A CellTox Green Cytotoxicity Assay to monitor cytotoxicity in HepG2 cells - 16 hour (AID 1224876); further: nearly all actives have a fitted effect of over 45% in size
Outline: (§5)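 HepG2, 600 cells/well premixed w/ CellTox Green; 5 h settle, 37 C/5% CO2; pintool cpd add (DMSO); 37 C, 40 h; fluorescence read at 0, 8, 16, 24, 32, 40 h.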

[8] = qHTS RealTime-Glo MT Cell Viability Assay in HepG2 cells - 32 hour (AID 1224877); further: nearly all actives have a fitted effect of over 55% in size
Outline: (§6)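 Real-time, nonlytic viability: 600 HepG2 cells/well mixed with NanoLuc enzyme plus prosubstrate; 5 h settle, compound (DMSO) added by pintool; luminescence monitored over 40 h at 37 C.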

[9] = A CellTox Green Cytotoxicity Assay to monitor cytotoxicity in HepG2 cells - 24 hour (AID 1224878); further: nearly all actives have a fitted effect of over 45% in size
Outline: as §5

[10] = A CellTox Green Cytotoxicity Assay to monitor cytotoxicity in HepG2 cells - 40 hour (AID 1224879); further: nearly all actives have a fitted effect of over 40% in size; further: potency means the concentration at half of the fitted maximal effect
Outline: as §5

[11] = qHTS RealTime-Glo MT Cell Viability Assay in HEK293 cells - 0 hour (AID 1224880)
Outline: as §4

[12] = A CellTox Green Cytotoxicity Assay to monitor cytotoxicity in HEK293 cells - 32 hour (AID 1224881); further: nearly all actives have a fitted effect of over 40% in size
Outline: as §2

[13] = A CellTox Green Cytotoxicity Assay to monitor cytotoxicity in HepG2 cells - 0 hour (AID 1224882); further: nearly all actives have a fitted effect of over 35% in size
Outline: as §5

[14] = A CellTox Green Cytotoxicity Assay to monitor cytotoxicity in HEK293 cells - 8 hour (AID 1224884); further: nearly all actives have a fitted effect of over 35% in size
Outline: as §2

[15] = qHTS RealTime-Glo MT Cell Viability Assay in HepG2 cells - 16 hour (AID 1224885); further: nearly all actives have a fitted effect of over 50% in size
Outline: as §6

[16] = qHTS RealTime-Glo MT Cell Viability Assay in HEK293 cells - 24 hour (AID 1224886)
Outline: as §3

[17] = qHTS RealTime-Glo MT Cell Viability Assay in HEK293 cells - 8 hour (AID 1224887)
Outline: as §4

[18] = A CellTox Green Cytotoxicity Assay to monitor cytotoxicity in HEK293 cells - 16 hour (AID 1224888); further: nearly all actives have a fitted effect of over 35% in size
Outline: as §2

[19] = qHTS RealTime-Glo MT Cell Viability Assay in HepG2 cells - 0 hour (AID 1224889); further: nearly all actives have a fitted effect of over 50% in size
Outline: as §6

SMILES | outcome [1] | Potency [2] | outcome [3] | outcome [4] | max response [5] | Potency [6] | Potency [7] | outcome [8] | Potency [9] | Potency [10] | outcome [11] | Potency [12] | Potency [13] | Potency [14] | outcome [15] | outcome [16] | outcome [17] | Potency [18] | outcome [19]
CNC(=O)O/N=C/C(C)(C)S(C)=O (stereo not drawn) | inactive | inactive | inactive | inactive | 16.8% and -17.7% | inactive | inactive | inactive | inactive | inactive | inactive | inactive | inactive | inactive | inactive | inactive | inactive | inactive | inactive
CCOC(=O)CC(SP(=O)(OC)OC)C(=O)OCC (stereo not drawn) | inactive | inactive | inactive | inactive | 11.3% and 26.8% | inactive | inactive | inactive | inactive | inactive | inactive | inactive | inactive | inactive | inactive | inactive | inactive | inactive | inactive
Nc1ccc(N)cc1 | inactive | inactive | inactive | inactive | 13.6% and -13% | inactive | inactive | inactive | inactive | inactive | inactive | inactive | inactive | inactive |  | inactive | inactive | inactive | inactive
CCCCCCCCCCCCCCCCCC(=O)O | inactive | inactive | inactive | inactive | 2.01% and -1.45% and 0.984% | inactive | inactive | inactive | inactive | inactive | inactive | inactive | inactive | inactive |  | inactive | inactive | inactive | inactive
N#Cc1cccc(C#N)c1 | inactive | inactive | inactive | inactive | 2.43% and 3.42% | inactive | inactive | inactive | inactive | inactive | inactive | inactive | inactive | inactive |  | inactive | inactive | inactive | inactive
COC(=O)Nc1cccc(OC(=O)Nc2cccc(C)c2)c1 | inactive | inactive | inactive | inactive | 3.85% and -5.62% | inactive | inactive | inactive | inactive | 49 µM (active) | inactive | inactive | inactive | inactive | inactive | inactive | inactive | inactive | inactive
Nc1nc(N)nc(NC2CC2)n1 | inactive | inactive | inactive | inactive | -1.36% and 9.96% and -0.244% | inactive | inactive | inactive | inactive | inactive | inactive | inactive | inactive | inactive | inactive | inactive | inactive | inactive | inactive
CC[N+](=O)[O-] | inactive | inactive | inactive | inactive | 7.02% and 16.9% | inactive | inactive | inactive | inactive | inactive | inactive | inactive | inactive | inactive |  | inactive | inactive | inactive | inactive
